About 210 (18%) of roughly 1,200 compounds were called active. The sample as a whole holds a higher share of actives than the screen did. A number with no mark means an inactive call. Cut-off read from the data, not from the text of the source: active = inhibition above about 30%; inactive = the rest.

The nature of this experiment: fluorescence readout artefact check – biochemical, HTRF, uHTS, artefact control for SUMOylation inhibitor project, confirmation (AID 2069). As to conditions: HTRF interference counterscreen, at 35 µM, stronger effect = higher value.
On to `CCC(C)NC(=O)c1c(N)n(CCCOC)c2nc3ccccc3nc12` (stereo unspecified), for which the inhibition is 36.5% (active).

Take `CN1CCc2nc3sc(C#N)c(N)c3c(-c3cccs3)c2C1`: the inhibition was 14.3%.

On to `Nc1c(C(=O)NC2CCCC2)c2nc3ccccc3nc2n1CC1CCCO1` (stereo unspecified), for which the inhibition is 27.9%.

Regarding `COc1ccc(Cn2c(N)c(C(=O)NCc3ccco3)c3nc4ccccc4nc32)cc1`, the inhibition is 11.2%.

`Nc1c(C(=O)NCCCc2ccccc2)c2nc3ccccc3nc2n1Cc1cccs1`: the inhibition was 8%.

In the case of `O=C1NC(=O)N(Cc2ccco2)C(=O)/C1=C/c1ccc(-c2cccc([N+](=O)[O-])c2)o1`, the inhibition is 14.7%.

In the case of `O=C(c1cccn2c(=O)c3ccc(Cl)cc3nc12)N1CCC2(CC1)OCCO2`, the inhibition is 48.9% (active).

In the case of `COCCNC(=O)c1c(N)n(CCC(C)C)c2nc3ccccc3nc12`, the inhibition was 34.7% (active).

Regarding `CC(C)CCn1c(N)c(C(=O)NCc2cccs2)c2nc3ccccc3nc21`, the inhibition was 15.4%.

As for `CCCCn1c(NC(=O)c2ccco2)c(C(=O)OCC)c2nc3ccccc3nc21`, the inhibition was 22.1%.

As for `CN1CCC2(CC1)C(C#N)=C(N)NC(S)=C2C#N`, the inhibition is 76.5% (active).

Take `O=c1[nH]c(O)c(/C=C2\C=Nc3ccc(OCc4ccccc4)cc32)c(=O)[nH]1`: the inhibition was 8.25%.

`Cc1ccccc1-n1c(O)c(/C=N/NC(=O)c2ccccc2O)c(=O)[nH]c1=S`: the inhibition is 3.4%.

For `CC(C)OCCCNC(=O)c1c(N)n(CC2CCCO2)c2nc3ccccc3nc12` (stereo unspecified), the inhibition is 51.1% (active).

As to `Cc1c(CC(=O)N2C[C@H]3C[C@@H](C2)c2cccc(=O)n2C3)c(=O)oc2c(C)c(O)ccc12`, the inhibition was 50.5% (active).

Consider `O=C(O)c1cccc2c1NC(c1cccc([N+](=O)[O-])c1)C1CC(Sc3ccccc3[N+](=O)[O-])C(Cl)C21` (stereo unspecified), for which the inhibition is 26.1%.

Consider `CCCCCn1c(N)c(C(=O)NCc2cccs2)c2nc3ccccc3nc21`, for which the inhibition is 12.7%.

For `CC(C)[C@H]1C(=O)N2CCC[C@H]2[C@]2(O)O[C@](NC(=O)[C@@H]3C=C4c5cccc6[nH]cc(c56)C[C@H]4N(C)C3)(C(C)C)C(=O)N12`, the inhibition is 12.3%.

Take `O=C1NC(=S)NC(=O)C1=Cc1cccn1-c1ccc(O)cc1`: the inhibition is 21.8%.

For the molecule `CCC(C)NC(=O)c1c(N)n(CC2CCCO2)c2nc3ccccc3nc12` (stereo unspecified), the inhibition is 32.5% (active).

As for `COc1ccc(OC)c(N2C(=O)NC(=O)/C(=C/c3ccc([N+](=O)[O-])s3)C2=O)c1`, the inhibition was -8.75%.

As for `Cn1c(O)c(/C=C2\N=c3ccccc3=C2CCNC(=S)NC2CC2)c(=O)n(C)c1=O`, the inhibition was 13.3%.

On to `O=C(O)CC1OCC=C2CN3CCC45C6=CC(=O)C(=O)C([N+](=O)[O-])=C6NC4C1C2CC35` (stereo unspecified), for which the inhibition was 60.8% (active).

In the case of `CCCCn1c(N)c(C(=O)OCC2CCCO2)c2nc3ccccc3nc21` (stereo unspecified), the inhibition is 28.1%.

As for `CCCCNC(=O)c1c(N)n(CCCOC)c2nc3ccccc3nc12`, the inhibition is 30.9% (active).

With `O=C(N/N=C/c1c(O)n(Cc2ccco2)c(=O)[nH]c1=O)c1ccccc1O`, the inhibition was 22.9%.

Regarding `CN1C[C@H](CO)C=C2c3cccc4[nH]cc(c34)C[C@H]21`, the inhibition is 36.9% (active).

Consider `COc1cc(Cn2c(N)c(C(=O)NCc3ccco3)c3nc4ccccc4nc32)cc(OC)c1OC`, for which the inhibition was 11.6%.

With `CCCCn1c(NS(=O)(=O)c2ccccc2)c(C(=O)OCC)c2nc3ccccc3nc21`, the inhibition was 70.9% (active).

For the molecule `CCC(C)NC(=O)c1c(N)n(Cc2ccc3c(c2)OCO3)c2nc3ccccc3nc12` (stereo unspecified), the inhibition is 24.4%.

In the case of `COCCCn1c(N)c(C(=O)NCCC(C)C)c2nc3ccccc3nc21`, the inhibition was 24.1%.

Consider `O=C(O)c1ccc2c(c1)C1C(Cl)C(Sc3ccccc3[N+](=O)[O-])CC1C(c1cccc([N+](=O)[O-])c1)N2` (stereo unspecified), for which the inhibition was -6.5%.

Consider `CCOCCCn1c(N)c(C(=O)Nc2sc3c(c2C(=O)OC)CCCC3)c2nc3ccccc3nc21`, for which the inhibition was -2.4%.

`O=C(O)CCn1cc(C=C2C(=O)NC(=O)NC2=O)c(-c2ccc(Br)cc2)n1`: the inhibition is -3.4%.

Take `CC(C)CCNC(=O)c1c(N)n(Cc2ccc3c(c2)OCO3)c2nc3ccccc3nc12`: the inhibition is 19.7%.

`CCOC(=O)c1c(NC(=O)c2c(N)n(CCCOC)c3nc4ccccc4nc23)sc2c1CCCC2`: the inhibition was -0.35%.

As to `Cc1ccsc1C(=O)C1CCCN(Cc2ccc(-n3cccn3)cc2)C1` (stereo unspecified), the inhibition is 30.6% (active).

For the molecule `CC(=O)c1ccc2c(c1)C1C(Cl)C(Sc3ccccc3[N+](=O)[O-])CC1C(C(=O)O)N2` (stereo unspecified), the inhibition was 5.25%.

As for `c1ccc2c(NC3=NCCS3)cccc2c1`, the inhibition was -3.5%.

For the molecule `Cc1cc(/C=C2\C(=O)NC(=O)N(Cc3ccccc3)C2=O)c(C)n1-c1ccc(Cl)c(C(=O)O)c1`, the inhibition was 34.7% (active).

Take `CCCCn1c(NS(=O)(=O)c2ccc(C)cc2)c(C(=O)OCC)c2nc3ccccc3nc21`: the inhibition is 58% (active).

For the molecule `CCCNC(=O)c1c(N)n(CC2CCCO2)c2nc3ccccc3nc12` (stereo unspecified), the inhibition was 42% (active).

For `O=c1[nH]c(O)c(/C=C2/C=CC(c3cc(Cl)ccc3Cl)=N2)c(=O)[nH]1`, the inhibition is 18.3%.

As for `CCN(CC)c1ccc([N+](=O)[O-])c2cccnc12`, the inhibition is -11.9%.

On to `CN1CCN(c2ccc3nccnc3c2)CC1`, for which the inhibition was 40.9% (active).

Regarding `COCCCn1c(N)c(C(=O)NCc2ccco2)c2nc3ccccc3nc21`, the inhibition was 34.1% (active).

Consider `CN1CCN(c2ccc(S(C)(=O)=O)cc2[N+](=O)[O-])CC1`, for which the inhibition was -0.45%.

For `COCCNC(=O)c1c(NC(=O)c2ccco2)n(Cc2ccccc2)c2nc3ccccc3nc12`, the inhibition is 17.8%.

`CCCCn1c(N)c(C(=O)OCCOC)c2nc3ccccc3nc21`: the inhibition was 28.8%.

As for `CC(C)CNC(=O)c1c(N)n(Cc2ccc3c(c2)OCO3)c2nc3ccccc3nc12`, the inhibition is 15.9%.

On to `COc1cc(C(c2c(C)[nH]n(-c3ccccc3)c2=O)c2c(C)[nH]n(-c3ccccc3)c2=O)cc(OC)c1OC`, for which the inhibition is 3.8%.

`COCCCn1c(N)c(C(=O)Nc2ccccc2)c2nc3ccccc3nc21`: the inhibition is 7.4%.

Consider `Cc1[nH]n(-c2ccccc2)c(=O)c1C(c1ccc([N+](=O)[O-])cc1)c1c(C)[nH]n(-c2ccccc2)c1=O`, for which the inhibition is -5.95%.

Turning to `CC(C)CCNC(=O)c1c(N)n(CC2CCCO2)c2nc3ccccc3nc12` (stereo unspecified), the inhibition is 30.4% (active).

As for `N#C/C(=C(/O)c1ccc(S(=O)(=O)N(CCCl)CCCl)cc1)c1nc2ccccc2[nH]1`, the inhibition was 28.4%.

On to `O=C1NC(=O)N(Cc2ccco2)C(=O)/C1=C\c1cccn1CCOc1ccc(Cl)cc1`, for which the inhibition is -5.15%.

As to `CC(=O)c1ccc2c(c1)C1C(Cl)C(Sc3ccccc3[N+](=O)[O-])CC1C(c1ccccc1[N+](=O)[O-])N2` (stereo unspecified), the inhibition was -3.55%.

Regarding `COc1ccc(Cc2nccc3cc(OC)c(OC)cc23)cc1OC`, the inhibition was -2.9%.

For the molecule `CCCNC(=O)c1c(N)n(Cc2ccc3c(c2)OCO3)c2nc3ccccc3nc12`, the inhibition is 9.15%.

As for `COCCCn1c(N)c(C(=O)OCCOC)c2nc3ccccc3nc21`, the inhibition is 29.9%.

In the case of `CCCCn1c(N)c(C(=O)NCc2cccs2)c2nc3ccccc3nc21`, the inhibition was 9.9%.

The values are drawn from PubChem BioAssay AID2069 (Sanford-Burnham Center for Chemical Genomics, 2009).
